Assay outcomes as filed in PubChem BioAssay.
In the library only some 11% were active in any assay of this set; here they are far more common.
Pf growth 96h: inhibits malaria parasite growth, 96 h. P. falciparum luciferase reporter growth, 96 h. Potency, µM (top dose mostly 28.7 µM), for inactives: at the highest dose activity change, negative = inhibition, usual class: inhibitors. 320,000 tested, 6.9% active. AID 504834
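Luminescence readout: decreased luciferase signal marks inhibited growth of reporter-expressing P. falciparum in infected red cells (2% hematocrit, 0.05% parasitemia final), exposed to compound two generations (96 h, 37 C, 5% CO2).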
AmpC inh no detg: AmpC beta-lactamase inhibition without detergent. 330,000 tested, 0.52% active. Potency, µM (titrated, usually from 57.1 µM), without a hit: at the top dose activity change, negative = inhibition, hits mostly inhibitors. AID 485341. AmpC nitrocefin hydrolysis, absorbance 480 nm, 0.0001% Triton. P00811;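 note: plate controls were no compound for no effect and no enzyme for full effect; nearly all actives have a fitted effect of over 20% in size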
Target sequence (P00811 whole entry, looked up): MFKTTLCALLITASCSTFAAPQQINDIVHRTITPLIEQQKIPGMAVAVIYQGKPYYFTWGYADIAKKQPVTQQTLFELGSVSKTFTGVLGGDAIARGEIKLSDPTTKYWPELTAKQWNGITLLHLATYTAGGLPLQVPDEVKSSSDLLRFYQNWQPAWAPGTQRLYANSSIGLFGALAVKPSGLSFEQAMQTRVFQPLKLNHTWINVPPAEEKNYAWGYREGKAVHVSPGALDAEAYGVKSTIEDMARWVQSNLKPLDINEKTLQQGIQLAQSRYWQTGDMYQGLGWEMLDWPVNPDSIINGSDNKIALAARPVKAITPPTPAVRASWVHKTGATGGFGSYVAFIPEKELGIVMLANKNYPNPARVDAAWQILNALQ
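20 mM phosphate pH 7.0 + 0.01% (detergent screen) or 0.0001% Triton X-100; 5.3 nM AmpC reagent; cpd preinc 15 min RT; nitrocefin (800 uM stock) to start; A480 q20 s × 4 min; Activity was normalised to no-enzyme and no-compound control wells.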
AMA1-RON2 inh: AMA1-RON2 (P. falciparum) interaction inhibition; AlphaScreen AMA1-biotinylated RON2 peptide binding; Potency, µM (highest dose often 58.2 µM), without a hit: top-dose activity change, negative = inhibition, actives largely listed as inhibitors; 360,000 tested, 0.2% active;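 note: 0% = vehicle wells and -100% = peptide control; nearly all actives have a fitted effect of over 45% in size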
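AMA1 (3D7) with his tag at 25 nM final met compounds first, then biotinylated RON2 peptide at 25 nM; detection used donor plus acceptor beads, 10 µg/mL apiece, read by AlphaScreen after 30 min at room temperature.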
Pf growth 48h: P. falciparum growth inhibition at 48 hours (one generation) | Potency, µM (top dose mostly 28.7 µM), for the others: at the highest dose activity change, negative = inhibition, most hits filed as inhibitors | 310,000 tested, 5.9% active | P. falciparum luciferase growth in erythrocytes, 48 h
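Here the parasites carry a stable luciferase gene and grow inside erythrocytes in Albumax-based RPMI medium with compound for one erythrocytic cycle. Activity is scored as loss of luminescent signal.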
HCV inh: inhibitors of hepatitis C virus infection. Huh7.5.1 HCVcc-Cre infection, luciferase reporter, 44 h. Potency, µM (highest dose often 41.8 µM), for the others: top-dose activity change, negative = inhibition, most hits filed as inhibitors. 340,000 tested, 3.4% active
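A cell-based infection assay in which seeded cells (1,000 per well) receive test compound after 4 h, are inoculated with HCVcc-Cre at approximately 0.5 moi, and are incubated 44 h before luminescence detection.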
AmpC detergent: AmpC beta-lactamase inhibition with detergent present | P00811 | AmpC hydrolysis of nitrocefin, absorbance 480 nm, 0.01% Triton | Potency, µM (highest dose often 114 µM), for the others: at the highest dose activity change, negative = inhibition, hits mostly inhibitors | 370,000 tested, 0.041% active;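 note: 0% = no-compound wells and -100% = no-enzyme wells; nearly all actives have a fitted effect of over 25% in size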
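20 mM phosphate pH 7.0 + 0.01% (detergent screen) or 0.0001% Triton X-100; 5.3 nM AmpC reagent; cpd preinc 15 min RT; nitrocefin (800 uM stock) to start; A480 q20 s × 4 min; Activity was normalised to no-enzyme and no-compound control wells.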
An asterisk follows results filed as active; ? = inconclusive; . = no result shown; ! = not active in a repeat; [ ] = dose if it differs, or a comment. Calls come from the whole dose curve; as a rule, active = well fitted curve in the direction sought with a large enough effect; inconclusive = small, poorly fitted or top-dose-only effect, or another doubt; inactive = no such curve, though single readings can be large; an effect the other way counts as inactive or inconclusive. Unless noted, % is set by controls: 0 for no effect and ±100 for the full control effect; potency is the fitted concentration of half-maximal effect.

SMILES	Pf growth 96h	AmpC inh no detg	AMA1-RON2 inh	Pf growth 48h	HCV inh	AmpC detergent
CCN1CCCC1CNC(=O)c1cc2c(-c3cccc(OC)c3)nn(C)c2s1 (centres undefined)	5.9µM*	8%	2%	?	?	?
COc1ccc(-n2nc3c(c2NC(=O)C2CCCC2)CS(=O)(=O)C3)cc1	1%	-9%	9%	?	.	-10%
COc1cccc(C2=NOC(C(=O)Nc3ccc(OC)c(OC)c3)C2)c1 (centres undefined)	?	15%	-8%	0%	?	3%
COc1ccc(CCN(Cc2ccccn2)C(=S)Nc2cccc(C)c2)cc1OC	-24%	100%	4%	12µM*	26%	0%
C#CCOCCOCCOCCNc1nc(N2CCN(C(=O)CCCCCCCCCCNC(=O)Cn3cc(C[C@@H](C)O)nn3)CC2)nc(N2CCN(C(=O)CCCCCCCCCCNC(=O)[C@H](CO)n3cc(CCCSC)nn3)CC2)n1	0.15µM*	214%	0%	0.15µM*	13%	1%
CCc1nn2c(=O)cc(COC(=O)CNC(=O)COc3ccc(C)cc3)nc2s1	.	.	.	.	.	-2%
CC(=O)Nc1ccc(S(=O)(=O)N2CCN(S(=O)(=O)c3ccc(NC(C)=O)cc3)CC2)cc1	61%	-15%	-2%	5%	-3%	-5%
CCOc1ccc(Br)cc1CNCCN1CCOCC1	12µM*	-25%	-6%	-25%	21%	?
CCOc1cccc2cc(C(=O)Oc3ccc(OC)cc3)c(=O)oc12	78%	-16%	0%	2%	19%	-14%
COC(=O)c1sc(N)c(C(=O)OC)c1Cn1ncc(Cl)c(Cl)c1=O	8.3µM*	-18%	-2%	13µM*	11µM*	-5%
Cn1c(N)c(C(=O)COC(=O)/C=C/c2ccc(F)cc2)c(=O)n(C)c1=O	?	16%	10%	?	?	2%
CC(C)(C)OC(=O)N1CCC(c2c(C(=O)N3CCCCC3)cnn2-c2ccc(F)cc2F)CC1	.	.	.	.	.	12%
Cc1cc(Nc2cccc(Cl)c2)nc(N2CCOCC2)n1	9%	0%	7%	-13%	?	-2%
Cc1ccc(CCN2CC(C(=O)NCCCN3CCCCC3)CC2=O)cc1 (centres undefined)	7.4µM*	-15%	4%	0%	15%	4%
Cc1noc(C)c1NC(=O)N(C)C[C@@H]1Oc2ccc(NS(=O)(=O)c3c(C)noc3C)cc2C(=O)N([C@H](C)CO)C[C@H]1C	.	-25%	3%	.	3.2µM*	.
Cc1ccc(NC(=O)CN(C)S(=O)(=O)c2cccc3nsnc23)cc1	38%	0.16µM*	6%	-1%	?	-1%
Cc1csc(NC(=O)c2oc3ccccc3c2C)n1	14%	-9%	9%	56%	?	1%
C/C(=N\NC(=O)c1ccc(C(=O)N/N=C(\C)c2ccco2)o1)c1ccco1	2.6µM*	-31%	0%	?	-5%	-3%
CCOc1ccccc1-c1cc(-c2n[nH]c(=S)n2CC)c2ccccc2n1	1.7µM*	-38%	-10%	1.9µM*	?	-9%
CCc1ccc(OCC(=O)N(Cc2ccco2)Cc2ccco2)cc1	.	.	.	.	.	20%
O=C(NCc1ccccc1)C1CCN(S(=O)(=O)Cc2ccccc2)CC1	.	.	.	.	.	2%
COc1ccc(C2C(C(C)=O)=C(O)C(=O)N2c2ccc(C)cc2)cc1 (centres undefined)	-1%	-7%	-17%	10%[0.00184 µM]	7%	1%
Nc1ccc(C(=O)N2CCCC2)cc1	-15%	-12%	9%	17%	-6%	3%
N#Cc1c(NC(=O)CCn2cnc3ccccc3c2=O)oc(-c2ccccc2)c1-c1ccccc1	-8%	?	-7%	?	10µM*!	?
Cc1ccc(NC(=O)Cn2c(=O)oc3cc(S(=O)(=O)N4CCCCC4)ccc32)c(Cl)c1	.	.	.	.	.	14%
SMILES	Pf growth 96h	AmpC inh no detg	AMA1-RON2 inh	Pf growth 48h	HCV inh	AmpC detergent
CN(c1ccc(F)cc1)S(=O)(=O)c1ccc(Cl)c(C(=O)NCC2(N3CCOCC3)CCCCC2)c1	.	.	11%[11.6 µM]	.	11µM*	.
O=C(Nc1ccc(Cl)cc1)C1CCN(C(=O)NC2CCCCC2)CC1	6%	-16%	2%	-5%	6%	1%
CC(C)C[C@H]1CNC(=S)N1CC1CCCN1C[C@H](CC(C)C)N1C[C@H](Cc2ccc(O)cc2)N(CC2CCCCC2)C1=S (some centres undefined)	.	.	10%	.	10µM*	.
O=C(Cn1cc(COc2ccc3ccc(=O)oc3c2)nn1)c1ccc(O)cc1	.	.	6%	.	2.5µM*	.
CCNc1nc(NCC)n2c(SCC(=O)NC34CC5CC(CC(C5)C3)C4)nnc2n1	?	-7%	0%	?	2%	-9%
COc1cccc(N2CCN(S(=O)(=O)c3ccc4[nH]c5c(c4c3)CCCC5)CC2)c1	.	.	.	.	.	3%
COc1ccc(NS(=O)(=O)c2cccc(NC(=O)CCC(=O)c3cccs3)c2)cc1	?	-43%	-12%	0%	8%	?
O=S(=O)(c1ccccc1)N1CCN(c2nc(-c3cccnc3)nc3ccccc23)CC1	8.3µM*	3%	0%	?	?	-5%
CCC(Cc1ccccc1)NC(=O)c1ccc2nc(N3CCC(C)CC3)sc2c1 (centres undefined)	.	.	.	.	.	6%
COC(=O)c1cc2oc(C)cc2n1Cc1ccc(Cl)cc1	.	.	.	.	.	-3%
CCN(c1cc(C)cc(C)c1)S(=O)(=O)c1nnc(NC(=O)c2ccco2)s1	12µM*	-55%	6%	-12%	6%	6%
COC(=O)[C@]1(CC(C)C)N[C@H](c2ccc(-c3cccc(Cl)c3)cc2)[C@@H]2C(=O)N(C)C(=O)[C@@H]21	1.3µM*	125%	0%	2.6µM*	?	-11%
CC(=O)c1cccc(NC(=O)C2CC(=O)N(c3cccc(C)c3C)C2)c1 (centres undefined)	21%	17%	11%	1.5µM*	9%	3%
CN(CCc1ccccn1)C(=O)CCC1CCCN(C(=O)c2c3c(nn2C)CCCC3)C1 (centres undefined)	8.3µM*	38%	-8%	-11%	5%	4%
COc1ccc(NC(=O)CCNS(=O)(=O)c2ccc3c(c2)CCCC(=O)N3)cc1	.	.	.	.	.	-4%
COc1ccccc1C(=O)N1N=C(c2ccc(NS(C)(=O)=O)cc2)CC1c1cccs1 (centres undefined)	15%	-18%	0%	-7%[0.00184 µM]	4%	0%
Cc1nnc(N2C(=O)c3oc4ccccc4c(=O)c3C2c2cccc(OCCC(C)C)c2)s1 (centres undefined)	.	.	.	.	.	6%
CCn1c(/C=C/N(C)c2ccccc2)[n+](CC)c2ccc(Cl)cc21	0.13µM*	12%	3%	0.74µM*	32µM*	2%
CN1CCN(C(CNC(=O)C(=O)Nc2ccc(F)cc2F)c2ccc3c(c2)OCO3)CC1 (centres undefined)	.	.	.	.	.	-3%
Nn1c(SCC(=O)N2CCCc3ccccc32)nnc1-c1ccc(Cl)cc1	12µM*	-1%	-7%	0%	2%	-11%
